Measurements taken from PubChem BioAssay (NCI).
About 83,000 compounds went through this panel and 20% of them were active in at least one assay; those are over-represented in the sample as a whole.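 Treatment: one concentration, 48 hours, 96-well format. Scoring: percent growth, with anything below 10 considered active.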 A number with no mark means an inactive call. The source made the active and inactive calls.

Key:
Assay in all cases: NCI-60 one-dose screen, 48 h (100 = growth as untreated, 0 = no growth, -100 = all killed)
Settings in all cases: 10 µM unless noted
[1] = system: BT-549 breast
[2] = system: MDA-MB-435 melanoma
[3] = system: SW-620 colon
[4] = system: MCF7 breast
[5] = system: HCT-116 colon
[6] = system: HCC-2998 colon
[7] = system: KM12 colon

Row | Structure (SMILES) | growth [1] | growth [2] | growth [3] | growth [4] | growth [5] | growth [6] | growth [7]
1 | CN1C(=O)/C(=C/c2nc(-c3cccc(F)c3)n3ccccc23)c2ccccc21 | 90.9% | 93.6% | 84.6% | 44.3% | 44.5% | 99.4% | 94.1%
2 | Cc1ccc([N+](=O)[O-])cc1NC(=O)Nc1cccc(F)c1 | 92.7% | 76.7% | 99.7% | 69.8% | 44% | 91.8% | 80.9%
3 | O=C(Nc1ccc(Cl)cc1Cl)Nc1ccc(-c2cccnc2)cc1N1CCC(CO)CC1 | 66.6% | 21.4% | 17.6% | 20% | 18.1% | 35.2% | 25.3%
4 | COc1ccc2nc3cc(Cl)ccc3c(Nc3cc(C(C)C)c(O)cc3C)c2c1 | 57% | 30.8% | 21.8% | 15.5% | 1.48% (active) | 37.5% | 8.35% (active)
5 | OC(c1cc(C(F)(F)F)nc2c(C(F)(F)F)cccc12)C1CCCCN1 (configuration not stated) | 67.6% | 61.5% | 72.9% | 21.8% | 44.7% | 20.1% | 32.7%
6 | CSc1ccc2c(c1)N(CCC1CCCCN1C)c1ccccc1S2 (configuration not stated) | 67.9% | 42.6% | 75.6% | 5.18% (active) | 42.3% | 34.4% | 45%
7 | CCOC(=O)c1c(NC(=O)C2CCCCC2C(=O)O)sc2c1CCCC2 (configuration not stated) | 102% | 97.4% | 101% | 98.1% | 109% | 110% | 109%
8 | CN(C)c1ccc2[nH]c3c(C(N)=O)cc(=O)c(=O)c=3oc2c1 | 45.9% | -70.1% (active) | 33.8% | 2.37% (active) | -10.1% (active) | 97.7% | 96.3%
9 | Cc1nn(-c2ccc(Cl)cc2)c2nc3c(nc12)C(=O)C(=O)c1ccccc1-3 | 92.1% | 97.7% | 67.2% | 49.7% | 80.2% | 66.6% | 61.9%
10 | COc1ccc(OC)c2c1[nH]c(=O)c1c3ccccc3cn21 | -11.6% (active) | -97.9% (active) | -59.8% (active) | -78.5% (active) | -71.5% (active) | -77.4% (active) | -52.6% (active)
11 | CN(CC(=O)N(Cc1ccc(C2CCCCC2)cc1)c1ccc(C(=O)O)cc1)S(=O)(=O)c1c(F)c(F)c(F)c(F)c1F | 75.4% | 68.3% | -67% (active) | 10.6% | 5.63% (active) | -62.9% (active) | 90%
12 | CCN(CC)c1ccc(N=Nc2cc(Cl)ccc2Cl)c(NC(=O)CCC(=O)O)c1 | 120% | 115% | 105% | 93.2% | 99.7% | 107% | 101%
13 | O=C1Cc2cc(CCn3cncn3)c(Cl)cc2N1 | 68% | 34.4% | 54.2% | 29% | 79% | 75.1% | 36%
14 | CC[C@]1(O)CC2CN(CCc3c([nH]c4ccccc34)[C@@](C(=O)OC)(c3cc4c(cc3OC)N(C)[C@H]3[C@@](O)(C(=O)OC)[C@H](OC(C)=O)[C@]5(CC)C=CCN6CC[C@]43[C@@H]65)C2)C1 (some centres not stated) | 34.2% | -17.8% (active) | 21.6% | 8.22% (active) | 1.69% (active) | -23.4% (active) | -7.67% (active)
15 | O=C1C2C3C=CC(O3)C2C(=O)N1Nc1ccccc1 (configuration not stated) | 108% | 96.9% | 108% | 98.9% | 106% | 102% | 115%
16 | CCOc1cccc(C2CC(=O)Nc3cc4c(cc32)OCO4)c1 (configuration not stated) | 82.4% | 29.2% | 84.2% | 82.8% | 80.7% | 86.4% | 72.3%
